Source: PubChem
Sampled rows, rich in hits. Any-hit rate of the full collection: about 11%.
PNC inhibitor = inhibitors of perinucleolar compartment assembly; PC3M PTB-GFP, PNC prevalence imaging, 16 h; stronger effect = lower value; activity change (PNC), negative = inhibition, % at 10 µM; 140,000 compounds, 3.1% hits;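 active = readout at or below -70, meaning at least 70% loss of cells showing the perinucleolar compartment, a nuclear body marking cancer cells; inconclusive = readout between -30 and a set limit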;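 also: plate controls were DMSO wells for no effect and camptothecin positive control wells for full effect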
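Compounds are pinned in duplicate onto adhered PC3M cells stably expressing GFP-tagged PTB and incubated 16 h at 37 C. Cells are then fixed, nuclei stained with Hoechst, and PNC-positive cells counted.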
HttQ103 aggreg = mutant huntingtin aggregation inhibition; PC12 HttQ103-GFP aggregates, Acumen cytometry, 40 h; Potency, µM (highest dose often 46.1 µM), for the others: at the top dose activity change, negative = inhibition, actives largely listed as inhibitors; 220,000 compounds, 1.1% hits; AID 1688; also: potency is read from the fitted curve at half-maximal effect; % is scaled to controls: 0 for no effect and ±100 for the full control effect; nearly all actives have a fitted effect of over 60% in size
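PC12 cells with ecdysone-inducible HTT exon1 Q103-GFP, induced by 100 nM tebufenozide, given compounds in a concentration series. GFP aggregates (1–25 um, 6 SD above background) counted in lysates by laser-scanning cytometry, 488 nm excitation.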
ALDH1A1 block = inhibitors of human aldehyde dehydrogenase 1A1. Purified ALDH1A1, NADH fluorescence, propionaldehyde substrate. P00352. Potency, µM (top dose mostly 75.3 µM), for the others: top-dose activity, negative = inhibition, hits mostly inhibitors. 220,000 compounds, 7.3% hits. AID 1030; active = well fitted inhibition curve with a large enough effect, not every such curve was filed as active; inconclusive = small, poorly fitted or top-dose-only effect, or another doubt; inactive = no such curve, though single readings can be large or run the other way;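 also: potency is read from the fitted curve at half-maximal effect; plate controls were no enzyme wells and a reference inhibitor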
HTT ATP protect = Huntington cell model cytoprotection by ATP luminescence; Potency, µM (doses to about 56.4 µM), without a hit: cytoprotection (ATP increase), usual class: activators; PC12 HTT-Q103 induced, cytoprotection, ATP luminescence, 40 h; 230,000 compounds, 0.14% hits; also: potency is read from the fitted curve at half-maximal effect; % of control where 0% means no effect; nearly all actives have a fitted effect of over 45% in size
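Rat PC12, Q103 Htt exon1-GFP fusion, ecdysone promoter; tebufenozide inducer 100 nM final; compound titration; qHTS, 1500 cells/well; ATPlite luminescent read.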
CBFb RUNX1 block = CBF-beta/RUNX1 interaction disruption; Q01196+Q13951; AlphaScreen CBFb-His/RUNX1-biotin binding, biochemical; Potency, µM (titrated, usually from 59.8 µM), for the others: at the highest dose activity, negative = inhibition, hits mostly inhibitors; 230,000 tested, under 10 active; also: % of control where 0% means no effect
Target sequence (Q01196 whole entry, looked up): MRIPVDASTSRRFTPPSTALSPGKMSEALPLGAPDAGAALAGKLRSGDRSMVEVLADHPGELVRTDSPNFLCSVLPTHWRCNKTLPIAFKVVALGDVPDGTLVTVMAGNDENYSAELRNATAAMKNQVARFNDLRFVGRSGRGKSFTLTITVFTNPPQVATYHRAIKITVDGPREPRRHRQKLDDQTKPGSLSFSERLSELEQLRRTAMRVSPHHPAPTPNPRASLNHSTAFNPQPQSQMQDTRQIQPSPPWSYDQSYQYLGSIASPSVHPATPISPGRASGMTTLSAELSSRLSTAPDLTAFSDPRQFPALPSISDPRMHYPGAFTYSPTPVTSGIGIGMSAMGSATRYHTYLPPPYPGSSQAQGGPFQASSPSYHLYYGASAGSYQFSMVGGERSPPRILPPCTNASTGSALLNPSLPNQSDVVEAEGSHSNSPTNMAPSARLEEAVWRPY
Target sequence (Q13951 whole entry, looked up): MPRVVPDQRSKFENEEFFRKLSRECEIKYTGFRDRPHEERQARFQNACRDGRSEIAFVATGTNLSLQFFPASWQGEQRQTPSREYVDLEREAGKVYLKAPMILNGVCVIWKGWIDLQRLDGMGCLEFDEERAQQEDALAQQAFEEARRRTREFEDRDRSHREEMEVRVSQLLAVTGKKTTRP
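CBF-beta (His) and RUNX1 (biotin), 30 nM each; 20 min preassociation; + compound, 15 min; + beads 50 ng each (Ni, streptavidin), 90 min; RT; AlphaScreen read.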
HPGD block = inhibitors of human 15-hydroxyprostaglandin dehydrogenase (HPGD) | purified HPGD, NADH fluorescence kinetic, PGE2 substrate | Potency, µM, for inactives: at the highest dose activity change, negative = inhibition, hits mostly inhibitors | 150,000 compounds, 4.3% hits | AID 894; active = well fitted inhibition curve with a large enough effect, not every such curve was filed as active; inconclusive = small, poorly fitted or top-dose-only effect, or another doubt; inactive = no such curve, though single readings can be large or run the other way; also: potency is read from the fitted curve at half-maximal effect; % is scaled to controls: 0 for no effect and ±100 for the full control effect
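20 nM HPGD preincubated 15 min at room temperature with compound in 50 mM Tris-HCl pH 8, 0.01% Tween 20. Started with 1 mM NAD+ and 30 uM prostaglandin E2; NADH fluorescence (360/450 nm) read 5 times over 30-s intervals, last minus first.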
Numbers without * were called inactive; ? = inconclusive; . = no result given; [ ] = dose if it differs, or a comment. Unless noted, calls follow the shape of the dose curve; as a rule, active = well fitted curve in the direction sought with a large enough effect; inconclusive = small, poorly fitted or top-dose-only effect, or another doubt; inactive = no such curve, though single readings can be large; an effect the other way counts as inactive or inconclusive.

SMILES	PNC inhibitor	HttQ103 aggreg	ALDH1A1 block	HTT ATP protect	CBFb RUNX1 block	HPGD block
CCC(Sc1nc2cc3c(cc2c(=O)n1Cc1ccco1)OCO3)C(=O)Nc1cccc(OC)c1 (stereo not drawn)	?	-42%	?	-33%	1%	-11%
COc1cc(C2CC(=O)Oc3cc(C)c(Cl)cc32)cc(OC)c1OC (stereo not drawn)	.	.	4%	-42%	6%[89.1 µM]	-7%
COc1ccc(OC)c(C(C)NC(=O)Nc2cccc(C(C)=O)c2)c1 (stereo not drawn)	.	10%[9.22 µM]	11µM*	3%[10 µM]	11%	.
CC(=O)N1CCN(c2cc3c(cc2F)c(=O)c(C(=O)O)cn3C2CC2)CC1	.	7%	?	11%[10 µM]	7%	.
S=C(NCc1ccco1)Nc1ccc(Cl)cc1	-25	?	?	?	-4%	18µM*
Cc1cnc(C(=O)OCC(=O)NC23CC4CC(CC(C4)C2)C3)cn1	15	10%	25µM*	-7%	-1%	0%
Cc1nc2ccccn2c1-c1ccnc(=S)[nH]1	.	-21%[9.22 µM]	?	-2%[10 µM]	1%	.
Cc1cc(/C=C(\C#N)C(=O)OCC#N)c(C)n1CC(C)C	.	-13%	25µM*	13%[10 µM]	-12%	.
Cc1cc(C(=O)CSc2nnnn2-c2ccccc2)c(C)n1CC1CCCO1 (stereo not drawn)	-13	?	?	-26%[10 µM]	-11%	-19%
CCOC(=O)NNc1ccc2nonc2c1[N+](=O)[O-]	.	6%[9.22 µM]	18µM*	23%[10 µM]	?	.
Cc1cc(OCC(=O)NC(C)C)cc(C)c1Cl	-100*	-23%	-6%	23%[10 µM]	6%	-23%
CC(C)CN1C(=O)c2ccccc2C1(O)Cc1ccccc1 (stereo not drawn)	-16	-9%	?	-14%[1.9 µM]	0%	-16%
O=C(O)c1nn2cc(CCO)cnc2c1Cl	.	-41%[9.22 µM]	?	-64%[10 µM]	8%	.
O=C(CSc1nc2ccc(NC(=O)C3CCCCC3)cc2s1)NCC1CCCO1 (stereo not drawn)	-10	3%	-3%	.	7%	28µM*
COc1ccc2[nH]cc(C(=O)CN3CCN(C4CCCCC4)CC3)c2c1	22	23%	25µM*	-15%[0.074 µM]	-1%	-10%
N#CC1=C(N)NC(SCc2ccc(Br)cc2)=C(C#N)C12CCCCC2	35	?	?	17%[10 µM]	-20%	-12%
CC(=O)c1cccc(OCC(=O)N(C)CC(=O)Nc2ccc(F)cc2)c1	.	14%[9.22 µM]	.	-5%[10 µM]	11%	.
C/C(CC(=O)N(C(C)C)C(C)C)=N\NC(=O)COc1ccc(Br)cc1Br	-109*	0%	11%	.	-5%	-24%
CCc1ccc(/C=c2\s/c(=C\C(=O)C(C)(C)C)[nH]c2=O)cc1	-20	14µM*	-7%	-19%	10%	-29%
c1cc(-c2nnc3n2CCCCC3)ccn1	-18	5%[9.22 µM]	12%	-7%	10%	-6%
N=c1ccn2c(n1)O[C@H]1[C@@H](O)[C@@H](CO)O[C@H]12	.	.	-4%	.	-4%	5%
Cc1ccc2ncccc2c1NC(=S)NC(=O)c1ccccc1	.	-21%	?	12%[10 µM]	-17%	.
CCCC(C(=O)NC1CCCCC1)N(Cc1ccco1)C(=O)CNS(=O)(=O)c1ccccc1 (stereo not drawn)	23	12%	10µM*	10%[10 µM]	4%	-3%
Cc1c(NC(=O)COC(=O)c2ccc(Br)o2)c(=O)n(-c2ccccc2)n1C	.	9%	-3%	5%	0%	.
Cc1occc1C(=O)Nc1cccc(C(=O)NCc2ccccc2)c1	-29	?	?	-29%[10 µM]	2%	22µM*
SMILES	PNC inhibitor	HttQ103 aggreg	ALDH1A1 block	HTT ATP protect	CBFb RUNX1 block	HPGD block
CCCc1nc2ccccc2c(=O)n1/N=C/c1ccccc1O	?	10µM*	?	-14%[0.074 µM]	2%	-27%
CCOC(=O)c1sc(N(Cc2ccccc2)C(=O)CSc2ncn[nH]2)nc1C	?	1%	4.5µM*	-12%	-7%	-26%
O=C(CN1CCN(c2ccc(Cl)cc2)CC1)Nc1ccc(F)c(F)c1	45	-8%	-2%	-5%	5%	-6%
Brc1ccc(N/N=C(/N=Nc2nn[nH]n2)c2ccccc2)cc1	.	7.1µM*	14µM*	-131%	.	.
CCCCC/C=C\C[C@@H]1O[C@H]1C(O)/C=C\C/C=C\CCCC(=O)O (stereo partly drawn)	.	.	18%	-6%	-2%	-2%
CCCCS(=O)(=O)N1CCc2nc(-c3ccc(OC)cc3C)c3c(c2C1)CO[C@@H](c1ccccc1)C3	.	.	0.45µM*	-47%[10 µM]	0%[13.1 µM]	-5%
